# C diff growth – blocks growth of Clostridium difficile; Clostridium difficile clinical isolate growth, OD600, 24 h; stronger effect = lower value; 86,000 tested, 0.25% active; AID 1259249; growth activity, negative = inhibition, % at 16 µg/mL (by protocol);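 active = mean growth activity at or below -80% and every replicate also at or below -80%; inconclusive = mean at or below -80% but some replicate above -80%; inactive = mean growth activity above -80%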
# Pf Dd2 growth – blocks growth of Plasmodium falciparum Dd2 parasites. P. falciparum Dd2 growth, SYBR Green, 72 h; stronger effect = lower value. activity change, % at 10 µM. 94,000 tested, 2.3% active. AID 1159554; in the data active = activity change below about -80%; inconclusive = no clear call, values can overlap the other calls
# T cruzi growth-1 – blocks T. cruzi growth in NIH3T3 culture; T. cruzi beta-gal in NIH3T3, GalScreen luminescence, 90 h; inhibition, % at 8.34 µM; 77,000 tested, 5.9% active;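 active = mean inhibition above about 93%, with at least 55% of replicates each passing it, limit read from the data, passing the limit was not always enough; inconclusive = only one of those two conditions holds; inactive = neither condition holds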
# T cruzi growth-2 – Trypanosoma cruzi proliferation inhibition | shares compounds with T cruzi growth-1 | T. cruzi beta-gal in NIH3T3, GalScreen luminescence, 90 h | inhibition, % at 8.35 µM | 5,600 tested, 72% active | AID 651739;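 active = mean replicate inhibition above about 95% and at least 55% of replicates individually reaching it, limit read from the data; inconclusive = only one of the two criteria is met; inactive = neither criterion is met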
# T cruzi growth-3 – inhibitors of T. cruzi proliferation; shares compounds with T cruzi growth-1; T. cruzi beta-gal in NIH3T3, GalScreen luminescence, 90 h; inhibition, % at 2.09 µM; 5,600 tested, 21% active; AID 651740;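 active = mean inhibition above about 95%, with at least 55% of replicates also reaching it, limit read from the data; inconclusive = meets just one of the two conditions; inactive = meets neither condition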
# 3T3 cytotox – NIH/3T3 (mouse) viability loss; shares compounds with T cruzi growth-1; NIH/3T3 viability, CellTiter-Glo ATP luminescence, 90 h; cytotoxicity (signal decrease), % at 8.35 µM; 5,600 tested, 14% active;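 active = mean signal decrease across replicates above about 35% based on untreated-well scatter, with enough replicates individually passing, limit read from the data; inconclusive = no rule stated though some were filed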
# 3T3 cytotox 2 – kills mouse NIH/3T3 fibroblasts; shares compounds with T cruzi growth-1; NIH/3T3 viability, CellTiter-Glo ATP luminescence, 90 h; inhibition, % at 24.9 µM; 5,600 tested, 56% active;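 active = mean loss of cell viability signal at or above a set limit, and enough replicates individually reaching it; inconclusive = meets only the mean limit or only the replicate share; inactive = meets neither condition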
# A number is an active result; – = inactive; ? = inconclusive; · = not tested or not shown. Rows were chosen to be rich in hits. Some 6.7% of all compounds tested hit in one or more screens of this group.
SMILES,C diff growth,Pf Dd2 growth,T cruzi growth-1,T cruzi growth-2,T cruzi growth-3,3T3 cytotox,3T3 cytotox 2
C/C=C/c1ccc2c(c1)O[C@@H](CN(C)Cc1cccnc1)[C@H](C)CN([C@@H](C)CO)S2(=O)=O,–,–,106,101,–,38,70
COc1cccc(C#Cc2ccc3c(c2)O[C@H](CN(C)S(=O)(=O)c2ccccc2F)[C@@H](C)CN([C@@H](C)CO)S3(=O)=O)c1,–,–,118.1,111.0,116.0,38.4,27.4
C[C@@H]1CCCCO[C@@H](CN(C)C(=O)Nc2ccc3c(c2)OCO3)[C@H](C)CN([C@H](C)CO)C(=O)c2cc(NC(=O)NC3CCCCC3)ccc2O1,–,–,?,108.1,–,–,–
COc1ccc(CN(C)C[C@@H]2OCCCC[C@H](C)Oc3ccc(NC(=O)C4CCCCC4)cc3C(=O)N([C@@H](C)CO)C[C@@H]2C)cc1,·,–,–,·,·,·,·
COc1ccc(CN(C)C[C@@H]2OCCCC[C@H](C)Oc3ccc(NS(=O)(=O)c4ccc(OC)cc4)cc3C(=O)N([C@@H](C)CO)C[C@@H]2C)cc1,–,–,–,·,·,·,·
C[C@H](CO)N1C[C@H](C)[C@H](CN(C)Cc2ccncc2)OCCCC[C@H](C)Oc2ccc(NC(=O)Nc3ccc4c(c3)OCO4)cc2C1=O,–,–,–,·,·,·,·
O=C(C[C@@H]1C=C[C@H](NC(=O)Nc2ccc(F)cc2)[C@@H](CO)O1)NCc1cccc(F)c1,–,·,·,·,·,·,·
COc1ccccc1CN1C[C@H](C)[C@@H](OC)CN(C)C(=O)c2cc(NC(C)=O)ccc2OC[C@H]1C,·,–,–,·,·,·,·
C[C@H](CO)N1C[C@H](C)[C@H](CN(C)C(=O)Nc2ccccc2)OCc2ccccc2-c2ccccc2C1=O,·,–,–,·,·,·,·
COCC#Cc1ccc2c(c1)O[C@H](CN(C)Cc1ccc3c(c1)OCO3)[C@@H](C)CN([C@@H](C)CO)S2(=O)=O,–,–,·,·,·,·,·
C[C@H](CO)N1C[C@H](C)[C@H](CN(C)S(C)(=O)=O)Oc2ncc(C#CC3CCCCC3)cc2C1=O,–,–,–,·,·,·,·
C[C@@H]1CN([C@H](C)CO)C(=O)c2cc(N(C)C)ccc2O[C@@H](C)CCCCO[C@H]1CN(C)Cc1ccc(C(F)(F)F)cc1,–,–,120,99,113,–,106
C[C@@H]1CCCCO[C@@H](CN(C)C(=O)C2CCCCC2)[C@@H](C)CN([C@H](C)CO)C(=O)c2cc(NC(=O)Nc3ccccc3)ccc2O1,–,–,–,·,·,·,·
COCCNC(=O)C[C@H]1CC[C@H]2[C@@H](COc3ccc(NC(=O)CC(F)(F)F)cc3C(=O)N2C)O1,–,–,–,·,·,·,·
COc1cccc(-c2ccc3c(c2)O[C@H](CN(C)Cc2cccnc2)[C@H](C)CN([C@@H](C)CO)S3(=O)=O)c1,–,–,100,97,101,63,66
C[C@@H]1CN([C@H](C)CO)C(=O)c2cc(NS(=O)(=O)c3cccs3)ccc2O[C@@H](C)CCCCO[C@H]1CN(C)Cc1ccc(C(=O)O)cc1,–,–,·,·,·,·,·
C[C@@H]1CCCCO[C@H](CN(C)C(=O)Nc2ccc(C(F)(F)F)cc2)[C@@H](C)CN([C@H](C)CO)C(=O)c2cc(NC(=O)NC3CCCCC3)ccc2O1,–,–,113,108,–,–,–
CN(C)C(=O)C[C@@H]1C=C[C@H](NS(=O)(=O)c2ccccc2)[C@@H](CO)O1,·,–,–,·,·,·,·
COc1cccc(C(=O)N2C[C@@H]3[C@H](c4ccccc42)[C@@H](CO)N3C(=O)c2ccccc2)c1,–,–,–,·,·,·,·
Cn1cnc(CCNC(=O)C[C@@H]2CC[C@H]3[C@@H](COC[C@H](O)CN3C(=O)C3CC3)O2)c1,–,–,–,·,·,·,·
COc1ccc(NC(=O)Nc2ccc3c(c2)C(=O)N([C@@H](C)CO)C[C@@H](C)[C@H](CN(C)C(=O)C2CCCCC2)OCCCC[C@@H](C)O3)cc1,–,–,?,?,–,–,–
CO[C@@H]1CN(C)C(=O)c2cc(NS(C)(=O)=O)ccc2OC[C@@H](C)N(C(=O)C2CCC2)C[C@H]1C,·,–,–,·,·,·,·
CCCC#Cc1ccc2c(c1)O[C@@H](CN(C)Cc1cccnc1)[C@@H](C)CN([C@@H](C)CO)S2(=O)=O,–,–,96,99,–,–,–
O=C(C1CCOCC1)N1[C@@H](CO)[C@@H](c2ccccc2)C12CN(Cc1cccnc1)C2,–,–,·,·,·,·,·
COCC#Cc1ccc([C@H]2[C@@H](CO)N3CCCCN(Cc4cccnc4)C[C@H]23)cc1,–,–,100,96,–,–,–
SMILES,C diff growth,Pf Dd2 growth,T cruzi growth-1,T cruzi growth-2,T cruzi growth-3,3T3 cytotox,3T3 cytotox 2
Cc1ccc(S(=O)(=O)N(C)C[C@H]2Oc3c(NC(=O)C4CCCCC4)cccc3C(=O)N([C@@H](C)CO)C[C@@H]2C)cc1,–,–,–,·,·,·,·
C[C@@H]1CCCCO[C@@H](CN(C)S(=O)(=O)c2ccc(Cl)cc2)[C@H](C)CN([C@@H](C)CO)C(=O)c2cc(NC(=O)Nc3ccc(F)cc3)ccc2O1,–,–,–,·,·,·,·
N#Cc1cccc(-c2ccc(C3[C@H]4CNC[C@@H]3N4Cc3cc(F)ccc3F)cc2)c1 (stereo partly specified),–,–,·,·,·,·,·
C[C@@H]1CN([C@@H](C)CO)C(=O)c2cc(NC(=O)Nc3ccc(F)cc3)ccc2O[C@@H](C)CCCCO[C@H]1CN(C)Cc1ccncc1,–,–,–,·,·,·,·
C[C@@H]1CN([C@H](C)CO)C(=O)c2cc(NS(=O)(=O)c3cccs3)ccc2O[C@@H](C)CCCCO[C@@H]1CN(C)Cc1ccc(C(F)(F)F)cc1,–,–,98,–,114,–,54
CN1C(=O)c2cc(NC(=O)c3ccc(F)c(F)c3)ccc2OC[C@H]2O[C@H](CC(=O)N[C@@H]3CCN(Cc4ccccc4)C3)CC[C@H]21,–,·,–,·,·,·,·
COc1ccc(NC(=O)N(C)C[C@H]2OCCCC[C@H](C)Oc3ccc(NS(=O)(=O)c4ccc(C)cc4)cc3C(=O)N([C@H](C)CO)C[C@@H]2C)cc1,·,–,–,·,·,·,·
CNC[C@@H]1Oc2cc(C3=CCCC3)ccc2S(=O)(=O)N([C@@H](C)CO)C[C@H]1C,·,–,·,·,·,·,·
CC(C)NC(=O)N(C)C[C@@H]1Oc2cc(-c3ccncc3)ccc2S(=O)(=O)N([C@H](C)CO)C[C@H]1C,–,–,119,?,–,–,–
CN1C(=O)c2cc(NS(C)(=O)=O)ccc2OC[C@@H]2O[C@H](CC(=O)NCc3ccc(-c4ccccc4)cc3)CC[C@@H]21,–,·,–,·,·,·,·
C[C@@H]1CN([C@H](C)CO)C(=O)Cc2cc(NC(=O)Cc3cn(C)c4ccccc34)ccc2O[C@H]1CN(C)Cc1ccc(C(F)(F)F)cc1,–,–,100,105,–,?,71
C[C@H]1CN([C@@H](C)CO)S(=O)(=O)c2ccc(C#Cc3ccccc3)cc2O[C@@H]1CN(C)S(=O)(=O)c1ccccc1F,–,–,125,98,103,–,29
O=C(C[C@H]1CC[C@@H](NS(=O)(=O)c2ccc(F)cc2)[C@H](CO)O1)NC1CCC1,–,–,119,–,–,–,–
